{"source": "PubChem BioAssay AID743361", "about": "(Molecular Libraries Program, Specialized Chemistry Center, …, 2014)", "note": "A number with no mark means an inactive call. Active and inactive are the calls of the source. How the calls were made is not given here."}
{"assay": "cell-free Rh123 fluorescence quenching read-out – biochemical, dry powder samples, uHTS hits, counter-screen for mtPTP inhibitor project, dose response (AID 743361)", "details": "Rhodamine 123 fluorescence quenching counterscreen"}
{"smiles": "O=S(=O)(Nc1ccc(CN2CCCCC2)cc1)c1cc(Cl)cc(Cl)c1", "IC50": "> 100 µM"}
{"smiles": "COc1ccc(Cl)cc1C(=O)Nc1ccc(CN2CCN(C)CC2)cc1", "IC50": "> 100 µM"}
{"smiles": "COc1ccc(Cl)c(C(=O)Nc2ccc(CCN3CCN(C)CC3)cc2)c1", "IC50": "> 100 µM"}
{"smiles": "COc1ccc(Cl)cc1S(=O)(=O)Nc1ccc(CCN2CCCCC2)cc1", "IC50": "> 100 µM"}
{"smiles": "COc1ccc(Cl)cc1C(=O)Nc1ccc(N2CCOCC2)cc1", "IC50": "> 100 µM"}
{"smiles": "COc1ccc(Cl)cc1C(=O)Nc1ccc(CCN2CCN(C)CC2)cc1", "IC50": "> 100 µM"}
{"smiles": "CN1CCN(c2ccc(NS(=O)(=O)c3cc(Cl)cc(Cl)c3)cc2)CC1", "IC50": "> 100 µM"}
{"smiles": "CCN(CC)c1ccc(NC(=O)c2ccc(OC)c(Cl)c2)cc1", "IC50": "> 100 µM"}
{"smiles": "O=S(=O)(Nc1ccc(CCN2CCCCC2)cc1)c1cccc(Cl)c1", "IC50": "> 100 µM"}
{"smiles": "COc1ccccc1C(=O)Nc1ccc(CN2CCCCC2)cc1", "IC50": "> 100 µM"}
{"smiles": "Cc1ccc(Cl)cc1NC(=O)c1cc(-c2cccc(O)c2)on1", "IC50": "> 100 µM"}
{"smiles": "COc1ccc(Cl)cc1C(=O)Nc1ccccc1", "IC50": "> 100 µM"}
{"smiles": "CN1CCN(Cc2ccc(NS(=O)(=O)c3ccc(F)c(Cl)c3)cc2)CC1", "IC50": "> 100 µM"}
{"smiles": "O=S(=O)(Nc1ccc(CN2CCCCC2)cc1)c1ccc(F)c(Cl)c1", "IC50": "> 100 µM"}
{"smiles": "CN1CCN(c2ccc(NS(=O)(=O)c3ccc(F)c(Cl)c3)cc2)CC1", "IC50": "> 100 µM"}
{"smiles": "COc1ccc(Cl)cc1C(=O)Nc1ccc(CCN2CCCCC2)cc1", "IC50": "> 100 µM"}
{"smiles": "CN1CCN(c2ccc(NS(=O)(=O)c3cccc(Cl)c3)cc2)CC1", "IC50": "> 100 µM"}
{"smiles": "O=C(Nc1ccc(Cl)cc1)c1cc(-c2cccc(O)c2)on1", "IC50": "> 100 µM"}
{"smiles": "O=S(=O)(Nc1ccc(CCN2CCCCC2)cc1)c1ccc(F)c(Cl)c1", "IC50": "> 100 µM"}
{"smiles": "COc1ccc(Cl)cc1S(=O)(=O)Nc1ccc(CN2CCCCC2)cc1", "IC50": "> 100 µM"}
{"smiles": "O=C(Nc1cccc(Cl)c1Cl)c1cc(-c2cccc(O)c2)on1", "IC50": "> 100 µM"}
{"smiles": "Cc1ccc(-c2cc(C(=O)Nc3cccc(Cl)c3)no2)cc1", "IC50": "> 100 µM"}
{"smiles": "CN1CCN(CCc2ccc(NS(=O)(=O)c3ccc(F)c(Cl)c3)cc2)CC1", "IC50": "> 100 µM"}
{"smiles": "O=C(Nc1ccc(N2CCCCC2)cc1)c1cccc(OCc2ccccc2)c1", "IC50": "> 100 µM"}
{"smiles": "CN1CCN(Cc2ccc(NS(=O)(=O)c3cccc(Cl)c3)cc2)CC1", "IC50": "> 100 µM"}
{"smiles": "O=C(Nc1ccc(OCc2ccccc2)c(Cl)c1)c1cc(-c2cccc(O)c2)on1", "IC50": "> 100 µM"}
{"smiles": "O=C(Nc1ccc(CN2CCCCC2)cc1)c1cc(Cl)cc(OCc2ccccc2)c1", "IC50": "26.9 µM (active)"}
{"smiles": "COc1ccc(Cl)cc1C(=O)Nc1ccc(N2CCCCC2)cc1", "IC50": "> 100 µM"}
{"smiles": "O=C(Nc1ccc(CN2CCCCC2)cc1)c1ccc(Cl)c(OCc2ccccc2)c1", "IC50": "28.2 µM (active)"}
{"smiles": "COc1ccc(Cl)cc1S(=O)(=O)Nc1ccc(CN2CCN(C)CC2)cc1", "IC50": "> 100 µM"}
{"smiles": "COc1ccc(Cl)cc1S(=O)(=O)Nc1ccc(N2CCN(C)CC2)cc1", "IC50": "> 100 µM"}
